Inconclusive results are not listed. Activity calls are given as the source filed them. The calls were made as follows, unless noted: active = hit-call score of the fitted dose curve at least 0.9, where 1 is the maximum; inactive = score below 0.9.

Assay [1] can be described thus: CCTE_Harrill_HTTr_Viability_MCF7: CCTE's 6-hour Cell Viability Assessment for the High-Throughput Transcriptomics (HTTr) Platform, in MCF-7 cells cultured in DMEM + 10% fetal bovine serum, Harrill Lab (AID 2284010). Put shortly:
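Membrane integrity was scored by high-content imaging of propidium iodide dye exclusion after a 6 h exposure across an eight-point dilution series. Data were fitted bidirectionally relative to DMSO as negative control and baseline.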

A short description of assay [2]: CCTE_Harrill_HTTr_Apoptosis_MCF7: CCTE's 6-hour Apoptosis Assessment for the High-Throughput Transcriptomics (HTTr) Platform, in MCF-7 cells cultured in DMEM + 10% fetal bovine serum, Harrill Lab (AID 2284011). Put shortly:
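Read-out: CellEvent Caspase 3/7 Green signal by high content imaging, gain-of-signal indicating apoptosis. MCF-7 cells, DMEM + 10% FBS, eight-point dilution series, 6 h exposure. Curves fitted bidirectionally relative to DMSO negative control.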

A short description of assay [3]: ATG_CRE_CIS: Attagene CIS-FACTORIAL HepG2 Assay for human cAMP Responsive Element (CRE) binding protein 3 (AID 2282926). Conditions: HepG2 CRE cis-reporter, Attagene multiplexed mRNA; actives raise or lower the signal. Put shortly:
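Endogenous CRE-binding activity in HepG2 is reported through a cis-regulated transfected reporter. Following a day of exposure, mRNA levels are determined by reverse transcription PCR and fluorescent fragment analysis; fits run in both directions versus DMSO.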

Assay [4] can be described thus: ATG_DR4_LXR_CIS: Attagene CIS-FACTORIAL HepG2 Assay for human Liver X Receptor (LXR), DR4 submotif (AID 2282929). The conditions noted are these: HepG2 Attagene DR4 cis-reporter, mRNA transcription; actives raise or lower the signal. Put shortly: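 Measures endogenous transcription factor activity via a DR4-driven reporter transcript in human HepG2 cells. Compounds incubated 24 h; mRNA quantified by RT-PCR and capillary electrophoresis, analysed as gain or loss of signal versus DMSO.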

Assay [5] is described as follows: ATG_AP_1_CIS: Attagene CIS-FACTORIAL HepG2 Assay for human Activator Protein 1 (AP-1) (AID 2282931). Conditions: HepG2 Attagene cis-factorial AP-1 reporter mRNA; actives raise or lower the signal. The method, boiled down: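 Bidirectional concentration-response fitting against DMSO controls. Underlying signal: reporter mRNA from cis-promoter constructs in transiently transfected HepG2, measured after 24 h by RT-PCR and capillary electrophoresis.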

The target in assay [6] is Hepatocyte nuclear factor 3-beta (Homo sapiens) (UniProt Q9Y261). As to the kind of experiment: ATG_FoxA2_CIS: Attagene CIS-FACTORIAL HepG2 Assay for human Forkhead box A2 (FOXA2) (AID 2282942). Conditions: HepG2 cis-reporter transcription factor activity, 24 h; actives raise or lower the signal. The method, boiled down:
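In transiently transfected human HepG2 cells, promoter-driven reporter mRNA levels after 24 h chemical exposure are determined via RT-PCR with capillary electrophoresis. DMSO serves as baseline for bidirectional fitting.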

Assay [7] concerns the target Hypoxia-inducible factor 1-alpha (Homo sapiens) (UniProt Q16665). As to the kind of experiment: ATG_HIF1a_CIS: Attagene CIS-FACTORIAL HepG2 Assay for human Hypoxia Inducible Factor 1 (HIF1A) (AID 2282951). Conditions: HepG2 Attagene cis-factorial HIF1a reporter transcription; actives raise or lower the signal. Put shortly: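 In this multiplexed cell assay, HepG2 cells bearing transfected cis reporters are dosed for 24 h and reporter mRNA is read by RT-PCR plus capillary electrophoresis; signal increases and decreases are both scored against DMSO.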

Assay [8] is described as follows: ATG_RORE_CIS: Attagene CIS-FACTORIAL HepG2 Assay for human RAR-related Orphan Receptor Element (RORE) (AID 2282959). The conditions noted are these: HepG2 Attagene cis-factorial RORE reporter, mRNA; actives raise or lower the signal. The method, boiled down: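 Fluorescence intensity of reporter-specific cDNA fragments, separated by capillary electrophoresis, gives the signal. Source: HepG2 liver cells transiently transfected with cis-element reporters and exposed 24 h; DMSO-normalized bidirectional fit.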

A short description of assay [9]: ATG_Sox_CIS: Attagene CIS-FACTORIAL HepG2 Assay for human SRY-box transcription factor (SOX) (AID 2282960). Conditions: HepG2 Attagene cis-factorial SOX reporter, mRNA; actives raise or lower the signal. Put shortly: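 After 24 h of chemical treatment, transfected HepG2 reporter cells are lysed for total RNA. Transcript levels come from RT-PCR with labelled primer extension and capillary electrophoresis, analysed bidirectionally versus DMSO.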

In assay [10] the target is Transcription factor Sp1 (Homo sapiens) (UniProt P08047). As to the kind of experiment: ATG_Sp1_CIS: Attagene CIS-FACTORIAL HepG2 Assay for human Specificity Protein 1 (Sp1) (AID 2282961). The conditions noted are these: HepG2 Sp1 cis-reporter transcription, actives raise or lower the signal. Put shortly:
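Sp1-driven reporter mRNA, read as capillary electrophoresis fluorescence after RT-PCR, in transiently transfected HepG2 cells dosed for 24 h; signal change in either direction relative to DMSO.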

Assay [11] can be described thus: ATG_TA_CIS: Attagene CIS-FACTORIAL HepG2 Assay for human TA Basal Promoter (AID 2282964). Conditions: HepG2 Attagene CIS-factorial TA basal promoter reporter; actives raise or lower the signal. The method, boiled down:
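Multiplexed mRNA reporter assay, HepG2, 24 h. Reporter cDNA amplified, 6-FAM primer-extended, HpaI-cut, CE-sized; DMSO = negative control and baseline.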

Assay [12] is described as follows: ATG_TCF_b_cat_CIS: Attagene CIS-FACTORIAL HepG2 Assay for human T-Cell-Factor with beta-catenin (TCF/b-cat) (AID 2282965). The conditions noted are these: HepG2 TCF/beta-catenin cis-reporter transcription, actives raise or lower the signal. Put shortly: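 Endogenous transcription factor activity is captured through cis-promoter reporter constructs transiently introduced into human HepG2 liver cells. Induced reporter mRNA is measured after 24 h and fitted bidirectionally relative to DMSO.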

A short description of assay [13]: ATG_TAL_CIS: Attagene CIS-FACTORIAL HepG2 Assay for human TAL Basal Promoter (AID 2282966).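 Also: background control endpoint measuring basal TAL promoter reporter mRNA not a specific factor.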 Conditions: HepG2 Attagene cis-factorial TAL promoter reporter; actives raise or lower the signal. Put shortly:
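In this cell-based multiplex, HepG2 liver cells bearing cis-promoter reporter constructs are dosed for 24 hours. Total RNA is reverse-transcribed and amplified, labelled fragments are sized by capillary electrophoresis, and signal changes are fitted bidirectionally versus DMSO.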

The nature of assay [14]: ATG_TGFb_CIS: Attagene CIS-FACTORIAL HepG2 Assay for human Transforming Growth Factor (TGF) (AID 2282967). Conditions: HepG2 Attagene CIS TGFb reporter, mRNA transcription; actives raise or lower the signal. The method, boiled down:
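Transcript-level reporter readout: HepG2 transfectants, 24 h exposure, RNA to cDNA, reporter-specific PCR, fluorescent primer extension, capillary sizing against ROX standards. Gain- or loss-of-signal relative to DMSO.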

For assay [15], the target named is Transcriptional activator Myb (Homo sapiens) (UniProt P10242). In words: ATG_Myb_CIS: Attagene CIS-FACTORIAL HepG2 Assay for human Myeloblastosis (Myb) Proto-Oncogene Transcription Factor (AID 2282986). The conditions noted are these: HepG2 Attagene CIS-FACTORIAL Myb reporter transcription; actives raise or lower the signal. The method, boiled down:
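Fluorescence signals from capillary electrophoresis of RT-PCR-amplified reporter cDNA give the read-out. Cells: HepG2 transfected with multiple cis-regulated reporter units. Exposure lasts 24 hours; DMSO defines baseline for gain or loss of signal.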

The target in assay [16] is Nuclear respiratory factor 1 (Homo sapiens) (UniProt Q16656). As to the kind of experiment: ATG_NRF1_CIS: Attagene CIS-FACTORIAL HepG2 Assay for human Nuclear Respiratory Factor 1 (NRF1) Orphan Gene (AID 2282987). Conditions: HepG2 NRF1 cis-element reporter, Attagene multiplex; actives raise or lower the signal. The method, boiled down: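 Transcriptional reporter readout, one component of a 52-endpoint multiplexed HepG2 panel. Exposure 24 h; mRNA detected via RT-PCR and fluorescent capillary electrophoresis; fitting in both directions against DMSO.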
Sequence of Nuclear respiratory factor 1 (Homo sapiens) (Q16656 whole entry, looked up): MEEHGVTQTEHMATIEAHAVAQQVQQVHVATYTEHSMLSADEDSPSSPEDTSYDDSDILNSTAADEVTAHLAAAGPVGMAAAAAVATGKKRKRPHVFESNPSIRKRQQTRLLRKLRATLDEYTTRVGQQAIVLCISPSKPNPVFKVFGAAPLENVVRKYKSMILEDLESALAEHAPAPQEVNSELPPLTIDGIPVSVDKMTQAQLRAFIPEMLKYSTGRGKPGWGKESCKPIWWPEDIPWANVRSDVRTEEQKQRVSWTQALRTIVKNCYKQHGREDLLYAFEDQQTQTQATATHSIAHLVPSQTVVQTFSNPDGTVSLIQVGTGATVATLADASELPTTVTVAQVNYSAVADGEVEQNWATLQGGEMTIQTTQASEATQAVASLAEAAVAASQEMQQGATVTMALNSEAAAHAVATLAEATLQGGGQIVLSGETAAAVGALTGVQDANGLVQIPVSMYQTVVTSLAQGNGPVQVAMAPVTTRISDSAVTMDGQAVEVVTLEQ

Assay [17] can be described thus: ATG_NFI_CIS: Attagene CIS-FACTORIAL HepG2 Assay for human Nuclear Factor I (NFI) (AID 2282989). Conditions: HepG2 cis-regulatory reporter, NFI response element transcription; actives raise or lower the signal. The method, boiled down: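 After transient transfection of HepG2 with cis-promoter reporter constructs and 24 h dosing, RNA is reverse-transcribed, amplified, 6-FAM end-labelled and HpaI-digested before capillary analysis. Bidirectional curve fitting against DMSO.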

Assay [18] has as its target Cellular tumor antigen p53 (Homo sapiens) (UniProt P04637). As to the kind of experiment: ATG_p53_CIS: Attagene CIS-FACTORIAL HepG2 Assay for human p53 Transcription Factor (AID 2282994). The conditions noted are these: HepG2 p53 cis-element reporter, Attagene mRNA; actives raise or lower the signal. The method, boiled down:
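HepG2, transient MRTU transfection (cis promoter elements, endogenous TFs); 24 h dosing; RNA isolation, RT-PCR, 6-FAM primer extension, HpaI digest, CE fluorescence; bidirectional fit vs DMSO.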

Assay [19] is described as follows: ATG_VDRE_CIS: Attagene CIS-FACTORIAL HepG2 Assay for human Vitamin D Receptor Element (VDRE) (AID 2282968). Conditions: HepG2 VDRE cis-reporter transcription, actives raise or lower the signal. The method, boiled down:
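In transiently transfected HepG2 liver cells, gain or loss of reporter mRNA after 24 h exposure is scored relative to DMSO, using fluorescence detection by capillary electrophoresis of RT-PCR products.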

For assay [20], the target named is bovine Estrogen Receptor (ER), ESR1 (gene 407238) (UniProt P49884). As to the kind of experiment: NVS_NR_bER: NovaScreen (NVS) Nuclear Receptor Binding Assay for bovine Estrogen Receptor (ER) (AID 2283345; active = hit-call score of the fitted dose curve at least 0.9, where 1 is the maximum;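 also: actives lower the bound radioligand count which means they displace the ER ligand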). Put shortly: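 Bovine uterine membranes; tritiated or iodinated radioligand; competitive displacement; 18 h; scintillation read; DMSO negative control; 25 uM duplicates, then concentration series for actives.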
Sequence of bovine Estrogen Receptor (ER), ESR1 (gene 407238) (P49884 whole entry, looked up): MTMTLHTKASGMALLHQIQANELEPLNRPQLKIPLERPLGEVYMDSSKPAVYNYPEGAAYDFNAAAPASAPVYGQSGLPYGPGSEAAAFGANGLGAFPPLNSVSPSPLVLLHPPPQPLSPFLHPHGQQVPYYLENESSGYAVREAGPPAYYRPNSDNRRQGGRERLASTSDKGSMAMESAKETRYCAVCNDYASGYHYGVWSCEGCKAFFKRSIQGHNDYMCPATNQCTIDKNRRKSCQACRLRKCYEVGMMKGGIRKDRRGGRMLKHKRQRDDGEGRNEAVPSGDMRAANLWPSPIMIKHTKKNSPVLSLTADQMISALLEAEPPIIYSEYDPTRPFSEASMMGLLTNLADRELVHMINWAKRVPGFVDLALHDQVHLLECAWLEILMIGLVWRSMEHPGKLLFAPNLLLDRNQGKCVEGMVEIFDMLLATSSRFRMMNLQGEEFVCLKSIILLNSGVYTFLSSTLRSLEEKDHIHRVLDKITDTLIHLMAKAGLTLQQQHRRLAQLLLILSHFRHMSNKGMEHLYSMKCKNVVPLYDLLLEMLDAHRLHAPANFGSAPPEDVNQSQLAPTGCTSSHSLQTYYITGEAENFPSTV

Sequence of Hypoxia-inducible factor 1-alpha (Homo sapiens) (Q16665 whole entry, looked up): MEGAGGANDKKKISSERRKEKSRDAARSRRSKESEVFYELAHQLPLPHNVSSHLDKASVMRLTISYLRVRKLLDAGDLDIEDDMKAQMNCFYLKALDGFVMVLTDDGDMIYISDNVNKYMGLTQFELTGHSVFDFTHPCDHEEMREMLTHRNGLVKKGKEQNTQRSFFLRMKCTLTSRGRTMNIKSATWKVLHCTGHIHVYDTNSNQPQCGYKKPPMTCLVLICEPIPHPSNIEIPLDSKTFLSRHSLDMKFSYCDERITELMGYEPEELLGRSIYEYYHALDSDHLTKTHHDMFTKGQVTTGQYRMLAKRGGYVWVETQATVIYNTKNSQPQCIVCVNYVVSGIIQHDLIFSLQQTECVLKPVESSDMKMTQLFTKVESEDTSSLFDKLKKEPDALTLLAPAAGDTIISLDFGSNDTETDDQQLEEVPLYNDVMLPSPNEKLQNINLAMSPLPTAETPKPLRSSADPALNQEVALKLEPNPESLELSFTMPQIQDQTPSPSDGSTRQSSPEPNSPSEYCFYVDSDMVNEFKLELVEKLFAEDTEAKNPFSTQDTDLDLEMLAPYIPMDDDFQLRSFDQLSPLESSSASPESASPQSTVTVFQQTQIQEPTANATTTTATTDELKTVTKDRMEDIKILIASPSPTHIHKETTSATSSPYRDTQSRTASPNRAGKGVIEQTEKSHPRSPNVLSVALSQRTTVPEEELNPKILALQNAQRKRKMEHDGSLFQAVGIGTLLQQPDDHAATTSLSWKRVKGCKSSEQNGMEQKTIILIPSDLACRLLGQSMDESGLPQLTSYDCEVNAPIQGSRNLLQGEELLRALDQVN
Sequence of Transcriptional activator Myb (Homo sapiens) (P10242 whole entry, looked up): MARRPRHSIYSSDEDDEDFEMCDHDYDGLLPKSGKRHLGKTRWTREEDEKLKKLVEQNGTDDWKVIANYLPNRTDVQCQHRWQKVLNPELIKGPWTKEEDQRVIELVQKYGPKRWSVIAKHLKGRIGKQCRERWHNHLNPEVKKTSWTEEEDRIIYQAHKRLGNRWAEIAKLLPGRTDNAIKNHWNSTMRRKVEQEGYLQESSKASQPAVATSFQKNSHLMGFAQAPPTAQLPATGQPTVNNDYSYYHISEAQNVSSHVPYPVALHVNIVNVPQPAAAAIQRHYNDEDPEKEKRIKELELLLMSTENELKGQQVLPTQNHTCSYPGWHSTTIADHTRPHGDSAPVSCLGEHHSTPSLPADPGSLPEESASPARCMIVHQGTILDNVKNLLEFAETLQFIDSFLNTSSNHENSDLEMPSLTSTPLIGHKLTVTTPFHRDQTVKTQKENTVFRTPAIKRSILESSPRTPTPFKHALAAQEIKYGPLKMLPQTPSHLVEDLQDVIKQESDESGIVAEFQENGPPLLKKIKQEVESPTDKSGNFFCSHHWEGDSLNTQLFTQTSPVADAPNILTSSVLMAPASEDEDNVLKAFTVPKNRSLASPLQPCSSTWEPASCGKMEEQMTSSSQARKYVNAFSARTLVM
Sequence of Hepatocyte nuclear factor 3-beta (Homo sapiens) (Q9Y261 whole entry, looked up): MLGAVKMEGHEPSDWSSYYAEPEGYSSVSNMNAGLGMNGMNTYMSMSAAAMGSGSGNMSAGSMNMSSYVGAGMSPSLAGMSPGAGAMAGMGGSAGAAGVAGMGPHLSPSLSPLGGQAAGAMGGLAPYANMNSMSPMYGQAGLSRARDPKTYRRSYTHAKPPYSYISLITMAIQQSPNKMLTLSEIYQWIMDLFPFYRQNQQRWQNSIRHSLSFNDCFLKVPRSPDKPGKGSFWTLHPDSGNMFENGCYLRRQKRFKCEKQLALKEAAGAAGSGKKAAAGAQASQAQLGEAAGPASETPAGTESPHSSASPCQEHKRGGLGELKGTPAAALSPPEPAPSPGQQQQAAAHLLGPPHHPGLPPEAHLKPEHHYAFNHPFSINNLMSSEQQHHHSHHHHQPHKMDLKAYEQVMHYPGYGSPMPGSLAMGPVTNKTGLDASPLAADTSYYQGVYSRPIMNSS
Sequence of Transcription factor Sp1 (Homo sapiens) (P08047 whole entry, looked up): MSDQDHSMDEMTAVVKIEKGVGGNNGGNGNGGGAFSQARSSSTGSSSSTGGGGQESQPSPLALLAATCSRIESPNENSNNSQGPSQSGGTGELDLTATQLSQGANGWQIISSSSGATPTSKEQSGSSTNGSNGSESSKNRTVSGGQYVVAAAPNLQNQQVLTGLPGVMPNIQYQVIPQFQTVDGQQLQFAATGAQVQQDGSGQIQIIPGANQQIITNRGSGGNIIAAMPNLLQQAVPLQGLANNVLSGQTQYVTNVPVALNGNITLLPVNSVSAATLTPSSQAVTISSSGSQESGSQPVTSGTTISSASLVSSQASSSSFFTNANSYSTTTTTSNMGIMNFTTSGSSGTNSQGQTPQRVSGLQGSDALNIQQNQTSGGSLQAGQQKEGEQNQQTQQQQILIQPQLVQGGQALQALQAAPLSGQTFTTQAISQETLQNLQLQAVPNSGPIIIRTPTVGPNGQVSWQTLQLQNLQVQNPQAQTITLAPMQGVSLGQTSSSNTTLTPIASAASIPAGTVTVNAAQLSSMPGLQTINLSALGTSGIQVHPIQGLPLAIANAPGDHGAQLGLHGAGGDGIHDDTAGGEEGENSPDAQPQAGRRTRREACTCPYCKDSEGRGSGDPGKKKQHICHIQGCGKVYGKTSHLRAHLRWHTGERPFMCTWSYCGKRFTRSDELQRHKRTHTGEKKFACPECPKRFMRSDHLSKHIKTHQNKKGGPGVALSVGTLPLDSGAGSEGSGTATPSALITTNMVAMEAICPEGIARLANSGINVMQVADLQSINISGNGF
Sequence of Cellular tumor antigen p53 (Homo sapiens) (P04637 whole entry, looked up): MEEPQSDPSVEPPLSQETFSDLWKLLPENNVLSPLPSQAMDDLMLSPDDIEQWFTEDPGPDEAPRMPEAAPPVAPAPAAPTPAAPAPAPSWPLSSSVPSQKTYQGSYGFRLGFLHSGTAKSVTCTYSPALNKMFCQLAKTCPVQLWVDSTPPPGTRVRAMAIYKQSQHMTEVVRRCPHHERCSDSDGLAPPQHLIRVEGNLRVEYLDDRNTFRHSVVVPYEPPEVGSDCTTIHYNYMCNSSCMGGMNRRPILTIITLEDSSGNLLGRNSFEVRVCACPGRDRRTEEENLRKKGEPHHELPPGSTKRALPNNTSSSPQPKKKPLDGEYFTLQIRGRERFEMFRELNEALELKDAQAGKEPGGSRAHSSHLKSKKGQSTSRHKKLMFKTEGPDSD

Take `COc1cc(CNC(=O)CCCC/C=C/C(C)C)ccc1O`: the outcome in [1] and in [2] was inactive.

For the molecule `COc1ccccc1Oc1c(NS(=O)(=O)c2ccc(C(C)(C)C)cc2)nc(-c2ncccn2)nc1OCCO`, the outcome in assay [1] and in assay [2] was inactive.

Regarding `Cc1ccnc(N)c1`, the result in assay [3], in [4], in assay [5], in assay [6], in [8] and in assay [9] was inactive. Also, the molecule was classed as inactive in assay [10], in assay [11], in [12], in assay [13], in assay [14] and in assay [15]. For the same molecule, the molecule was classed as inactive in assay [16], in [17], in assay [18], in assay [1] and in assay [2]. For the same molecule, the AC50 in assay [7] is 76.7 µM (active).

In the case of `CC/C=C\CCCCCO`, the molecule was called inactive in assay [3], in assay [4], in [5], in assay [6], in assay [7] and in assay [8]. For the same molecule, the result in assay [9], in assay [10], in assay [11], in [12], in [13] and in assay [14] was inactive. Also, the molecule was classed as inactive in [19], in assay [15], in [16], in [17] and in assay [18].

As to `CCCCCCOC(=O)CCCCCCCC(=O)OCCCCCC`, the molecule was called inactive in assay [3], in assay [4], in [5], in assay [6], in assay [7] and in assay [9]. Also, the molecule was classed as inactive in [10], in assay [11], in [12], in assay [13], in assay [14] and in assay [19]. The molecule was called inactive in [15], in assay [16] and in assay [17].

In the case of `CNC(=O)Nc1ccc(Cl)c(Cl)c1`, in assay [20], the molecule was classed as inactive.

Regarding `CCCCCCC/C=C/C=O`, the molecule was called inactive in assay [20].

As for `CC(=O)O[C@]1(C(C)=O)CC[C@H]2[C@@H]3C=C(C)C4=CC(=O)CC[C@]4(C)[C@H]3CC[C@@]21C`, the result in [20], in assay [1] and in assay [2] was inactive.

Consider `CCCCCCCCCCCCN(CCO)CCO`, for which the call in [20] was inactive.

Take `O=[N+]([O-])c1cc[n+]([O-])cc1`: the call in [20] was inactive.

`CCC(=O)C(=O)CC`: the molecule was classed as inactive in assay [20].

`Oc1ccc2c(c1)Cc1ccccc1-2`: the half-maximal activity concentration (AC50) in assay [20] is 36.3 µM (active). In addition, the outcome in [1] and in assay [2] was inactive.

As for `CNCCC(Oc1ccc(C(F)(F)F)cc1)c1ccccc1` (stereo unspecified), the AC50 in assay [1] was 75.8 µM (active); in assay [2], 69.4 µM (active).

`C[C@@H]1[C@H](O)[C@@H](C)/C=C/C=C/C=C/C=C/C=C/C=C/C=C/[C@H](O[C@@H]2O[C@H](C)[C@@H](O)[C@H](N)[C@@H]2O)C[C@@H]2O[C@](O)(C[C@@H](O)C[C@@H](O)[C@H](O)CC[C@@H](O)C[C@@H](O)CC(=O)O[C@H]1C)C[C@H](O)[C@H]2C(=O)O`: the outcome in assay [1] and in assay [2] was inactive.

On to `CC1(O)CSC(C)(O)CS1` (stereo unspecified), for which the molecule was classed as inactive in [20].

On to `CC(O)(c1ccc(Cl)cc1)c1ccc(Cl)cc1`, for which the molecule was classed as inactive in assay [20].

For `O=S(=O)(O)c1cc(Cl)c(Cl)cc1Cl`, the outcome in assay [20] was inactive.

On to `C#C[C@]1(OC(C)=O)CC[C@H]2[C@@H]3CCC4=C[C@@H](OC(C)=O)CC[C@@H]4[C@H]3CC[C@@]21C`, for which the result in assay [1] and in assay [2] was inactive.

Take `CC(COc1ccccc1)N(CCCl)Cc1ccccc1` (stereo unspecified): the outcome in assay [1] and in assay [2] was inactive.

The record behind these values is PubChem BioAssay (EPA / NIEHS).
